Assay results taken from PubChem BioAssay AID1745848 (National Center for Advancing Translational Sciences (NCATS), 2022).
In all, about 2,100 compounds went through this assay and about 940 (45%) were called active. Roughly 48% stayed inconclusive and do not appear here. Calls follow the shape of the dose curve; as a rule, active = well fitted inhibition curve with a large enough effect; inconclusive = small, poorly fitted or top-dose-only effect; inactive = no such curve, though single readings can be large or run the other way. So high a share suggests a set chosen from earlier hits. Some of the results follow.
Potency is read from the fitted curve at half-maximal effect.

Test: Confirmatory qHTS for Inhibitors of ATXN expression; also: nearly all actives have a fitted effect of over 65% in size
Details: ATXN2-luciferase reporter cells, luminescence, 24 h; series mostly up to 11.5 µM
Outline: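 Cells carrying ATXN2-luciferase reporter exposed 24 h at 37 C to compound. Viability then read by CellTiter-Fluor (25 uM GF-AFC, 30 min), followed by SteadyGlo luminescence; medium-only wells set 100% inhibition.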
For `CN(C)S(=O)(=O)c1cccc(N2C(=O)CC3(CCCCC3)CC2=O)c1`, the Potency was “inactive”. In the case of `O=C(NCCc1csc(-c2cccnc2)n1)c1cccc(Cl)c1`, the Potency is reported as “inactive”. In the case of `Cc1cnc(NC(=O)CN2CCN(c3ccccn3)CC2)s1`, the Potency is reported as 5.62 µM (active). In the case of `COc1cc(C(=O)N/N=C(\c2ccccc2)c2ccccn2)cc(OC)c1OC`, the Potency is reported as 0.355 µM (active). For `CC(C)C(=O)NC(c1ccccc1)c1cc([N+](=O)[O-])c2cccnc2c1O` (stereo not given), the Potency was 10 µM (active). For `CCCC(=O)Nc1ccc2nc(SCC(=O)N3CCCC3)sc2c1`, the Potency was “inactive”. With `Cc1sc(NC(=O)c2cc(-c3ccc(Cl)cc3)nc3ccccc23)c(C(N)=O)c1C` the Potency was 7.08 µM (active). With `CC(=O)c1cccc(NC(=O)C2Cc3c(-c4cccc(C(C)=O)c4)ccnc3O2)c1` (stereo not given) the Potency was “inactive”. With `CN1CCN(c2cc(-c3cc(O)c4ncccc4c3)ccn2)CC1` the Potency was 12.6 µM (active). With `O=C1C=C(Nc2ccccc2O)c2ccccc2C1=O` the Potency was 12.6 µM (active). With `CC(C)(C)c1ccc(Oc2ccc(N)cc2)cc1` the Potency was 2.24 µM (active). With `CN(c1ccccc1)S(=O)(=O)c1ccc(C(=O)Nc2nnc(-c3ccc(F)cc3)o2)cc1` the Potency was 15.8 µM (active). For `O=[N+]([O-])c1cc(CN2CCN(c3ccccc3)CC2)c(O)c2ncccc12`, the Potency was 3.16 µM (active). In the case of `CCOc1ccc(CN(C)c2nc(-c3cccnc3)nc3ccccc23)cc1OC`, the Potency is reported as 25.1 µM (active). For `Cc1cc(N2CCN(C)CC2)ccc1NC(=O)c1ccc(-c2ccc(Cl)cc2)o1`, the Potency was 14.1 µM (active). For `O=C(Nc1ccc(OCC(F)(F)C(F)F)c(C(F)(F)F)c1)c1ccc(Cl)cc1`, the Potency was 3.55 µM (active). In the case of `O=C(O)CSc1cc(NS(=O)(=O)c2cccc([N+](=O)[O-])c2)c2ccccc2c1O`, the Potency is reported as 3.16 µM (active). With `CC(C)CCNC(=O)COc1cccc2c1OC(C)(C)C2` the Potency was “inactive”. With `NC(=S)N1OC[C@@H]2COc3ccc4ccccc4c3[C@@H]21` the Potency was 14.1 µM (active). In the case of `Cc1nnc(SCC(N)=O)n1CC1CCCO1` (stereo not given), the Potency is reported as “inactive”. For `CCCC(=O)NC(c1ccccc1)c1ccc2cccnc2c1O` (stereo not given), the Potency was 2.82 µM (active). In the case of `CCOc1ccc(CCNC(=O)c2ccc(OCc3c(C)noc3C)cc2)cc1OCC`, the Potency is reported as “inactive”. With `COC(=O)c1ccccc1S(=O)(=O)NNC(=O)Nc1ccccc1` the Potency was “inactive”. With `O=C(N/N=C/c1ccc(O)cc1O)c1ccc(CN2C(=O)c3cccc4cccc2c34)cc1` the Potency was 2 µM (active). For `CCOC(=O)Cn1cc(C(=O)c2ccco2)c2ccccc21`, the Potency was “inactive”. In the case of `O=C(Nc1nnc(-c2ccc(F)cc2)o1)c1cc(Cl)sc1Cl`, the Potency is reported as 15.8 µM (active). With `CCCC(=O)NC(c1ccc(Cl)cc1Cl)c1ccc2cccnc2c1O` (stereo not given) the Potency was 2.82 µM (active). With `Cc1ccc(S(=O)(=O)Nc2cccc3cccnc23)cc1` the Potency was 8.91 µM (active). With `CCCC(NCC(O)COc1ccc(-c2ccccc2)cc1)c1ccccc1` (stereo not given) the Potency was 25.1 µM (active). With `CCSc1ccc(-c2cc(NC=O)c3ncc(-c4cccc(C(=O)NCCN(C)C)c4)n3c2)cc1` the Potency was 3.16 µM (active). In the case of `COc1ccc(-c2csc(NC(=O)C3CCN(c4ncnc5sc(C)c(C)c45)CC3)n2)cc1OC`, the Potency is reported as 3.98 µM (active). For `Cc1cc(NC(=O)CSc2nccn2-c2cccc(C)c2C)no1`, the Potency was “inactive”. For `Cc1ccc(/C=C2\SC(=S)N(CCCC(=O)Nc3ccc(O)cc3)C2=O)cc1`, the Potency was “inactive”. With `CCCC(=O)NC(c1ccc(C)cc1)c1ccc2cccnc2c1O` (stereo not given) the Potency was 1.58 µM (active). With `C=CS(=O)(=O)c1c2cc(OC)ccc2nc2ccc(OC)cc12` the Potency was 28.2 µM (active). For `CCOC(=O)c1c(CSc2nc(C)cc(C)c2C#N)n(C)c2cc(Br)c(OC(C)=O)cc12`, the Potency was “inactive”. With `O=C(Nc1ccc(N2CCOCC2)c(Cl)c1)c1c(F)c(F)c(F)c(F)c1F` the Potency was 1.26 µM (active). With `Cc1c(C(=O)NCc2ccc(C(F)(F)F)cc2)sc(=O)n1Cc1cccc(F)c1` the Potency was “inactive”. With `COc1ccc(CC(N)c2csc(NC(=O)c3ccccc3OC)n2)cc1` (stereo not given) the Potency was “inactive”. For `O=C(N/N=C/c1cc([N+](=O)[O-])ccc1O)c1cc(-c2ccccc2)nc2ccccc12`, the Potency was 3.16 µM (active). With `COc1cc(OC)c2cc(C(=O)N/N=C/c3cccc(OC)c3O)[nH]c2c1` the Potency was 3.55 µM (active). For `Cc1c(N=C2N=C(NC(=O)Nc3ccc(Cl)cc3)c3ccccc32)c(=O)n(-c2ccccc2)n1C`, the Potency was “inactive”. In the case of `Cc1cccc2c1-c1sc(C(=O)Nc3ccccc3N3CCN(C)CC3)cc1CO2`, the Potency is reported as 25.1 µM (active). For `c1ccc(Cn2c(-c3ccccc3)c[n+]3c2SCCC3)cc1`, the Potency was “inactive”. For `CCOc1ccc2[nH]c3c(NCCc4ccc(OC)c(OC)c4)ncnc3c2c1`, the Potency was 15.8 µM (active). With `COc1cccc(NC(=S)/C(=C(\[O-])c2cc(C)n(-c3ccccc3F)c2C)[n+]2ccc(N(C)C)cc2)c1` the Potency was 15.8 µM (active). In the case of `COC(=O)c1ccc(/C=C2/SC(=S)N(CCCC(=O)Nc3ccccn3)C2=O)cc1`, the Potency is reported as 14.1 µM (active). For `COC(=O)c1ccccc1COc1cccn2c(N(C)Cc3cccs3)c(C)nc12`, the Potency was 28.2 µM (active). For `C/C(=N\NC(=O)C1COc2ccccc2O1)c1ccccn1` (stereo not given), the Potency was 0.631 µM (active). With `Cn1c2c(c(=O)[nH]c1=O)C(c1cccc(O)c1)C1=C(N2)c2ccccc2C1=O` (stereo not given) the Potency was 3.98 µM (active). With `OCCN1CCN(C(=S)c2ccc(-c3ccccc3)cc2)CC1` the Potency was 1.78 µM (active). For `Cc1cc(C)c2nc(N(CCCN(C)C)C(=O)c3ccc4c(c3)OCCO4)sc2c1`, the Potency was 28.2 µM (active). In the case of `O=C(C1CCCCC1)N1CCN(c2ccnc3cc(Cl)ccc23)CC1`, the Potency is reported as 3.98 µM (active). In the case of `CCn1c(C)cc(C(=O)CN2C(=O)c3ccccc3S2(=O)=O)c1C`, the Potency is reported as 1.26 µM (active). For `COc1ccc(Cc2nnc(N/N=C/c3ccc(O)cc3)[nH]c2=O)cc1OC`, the Potency was 0.631 µM (active). With `CS(=O)(=O)Nc1ccccc1C(=O)Nc1cc(Cl)cc(Cl)c1` the Potency was 2.51 µM (active). For `Cc1cc(C(=O)N/N=C/c2cc(Br)cc(Br)c2OC(=O)c2cccc(F)c2)n[nH]1`, the Potency was 3.16 µM (active). With `COc1ccc(F)cc1-c1cc(NC=O)c2ncc(-c3cccc(C(=O)N(C)C)c3)n2c1` the Potency was 3.55 µM (active). In the case of `Cn1nnnc1Sc1ncnc2scc(-c3ccsc3)c12`, the Potency is reported as 14.1 µM (active). With `Cc1nn(-c2ccccc2)c2nc(-c3cccs3)cc(C(=O)NN)c12` the Potency was 14.1 µM (active). With `CC(=O)Oc1ccc(Nc2ccccc2)cc1` the Potency was “inactive”. For `COc1ccc(C(=O)NNC(=S)NC(=O)c2ccccc2)cc1`, the Potency was 14.1 µM (active). For `CC1CCCCC1NC(=O)/C(C#N)=C/C=C/c1ccccc1[N+](=O)[O-]` (stereo not given), the Potency was 3.16 µM (active). For `O=C(CN1CCCC1)N/N=C/c1c(O)ccc2ccccc12`, the Potency was 1.78 µM (active). For `COc1ccc(CC(=O)Nc2nc(-c3ccc(OC)c(OC)c3)cs2)cc1OC`, the Potency was 3.16 µM (active). In the case of `COc1ccc(C)cc1Nc1nc(N)c2cc(OC)c(OC)cc2n1`, the Potency is reported as 2.82 µM (active). With `CN1C2CCC1/C(=C\c1ccccc1)C(=O)/C2=C\c1ccccc1` the Potency was 14.1 µM (active). With `Cc1ccc(OCC(=O)N2CCN(c3nnc(-c4ccc(C)cc4)c4ccccc34)CC2)cc1` the Potency was 3.16 µM (active). For `O=C(O)COc1ccc2oc3ccccc3c2c1`, the Potency was “inactive”. For `CCOc1cc(/C=C2\SC(=N)N(c3nccs3)C2=O)ccc1OCCN1CCOCC1`, the Potency was 14.1 µM (active). For `COc1ccc(S(=O)(=O)N(C)C)cc1NC(=O)C1CCN(c2ncnc3sc(C)c(C)c23)CC1`, the Potency was 22.4 µM (active). With `COc1ccccc1-c1cc(NC=O)c2ncc(-c3ccc(F)cc3)n2c1` the Potency was 22.4 µM (active). In the case of `Cc1ccc(S(=O)(=O)Nc2cc(Cl)c(O)c3ncccc23)cc1`, the Potency is reported as 3.55 µM (active). For `O=C(Cn1nc2ccccc2n1)N/N=C/c1cc([N+](=O)[O-])ccc1O`, the Potency was 3.16 µM (active). For `Clc1ccc(COC(Cn2ccnc2)c2ccc(Cl)cc2Cl)c(Cl)c1` (stereo not given), the Potency was 2.82 µM (active). For `CCOC(=O)N1CCN(Cc2cc(Cl)c3cccnc3c2O)CC1`, the Potency was 1.58 µM (active). With `Cc1c(C(=O)Nc2ccc(-c3nnc4n3CCCCC4)cc2)oc2c1ccc1ccccc12` the Potency was 3.16 µM (active). With `O=[N+]([O-])c1ccc(O)c(/C=N/Nc2ncnc3c2cnn3-c2ccccc2)c1` the Potency was 1.26 µM (active). In the case of `CCc1c2c(nc3ccc(OC(=O)N4CCC(N5CCCCC5)CC4)cc13)-c1cc3c(c(=O)n1C2)COC(=O)[C@]3(O)CC`, the Potency is reported as 0.316 µM (active). With `CCn1c2ccccc2c2cc(NC(=O)COC(=O)c3ccccc3F)ccc21` the Potency was 2 µM (active). In the case of `NS(=O)(=O)c1ccc(Sc2nc3ccccc3s2)c([N+](=O)[O-])c1`, the Potency is reported as 2.24 µM (active). For `Oc1ccc(N2CCN(c3ccnc4cc(Cl)ccc34)CC2)cc1`, the Potency was 15.8 µM (active). For `Cc1nc(-c2ccc(F)cc2)c(CC(=O)N(C)CC(=O)Nc2ccc(Cl)c(C(F)(F)F)c2)s1`, the Potency was 25.1 µM (active). With `Cc1ccnc(NC(=O)C2CCN(S(=O)(=O)c3c(C)c(C)cc(C)c3C)CC2)c1` the Potency was 2.24 µM (active). In the case of `COc1ccccc1-c1cc2nc(-c3ccccc3)cc(N3CCN(C(=O)c4ccco4)CC3)n2n1`, the Potency is reported as 12.6 µM (active). For `O=C(COc1ccc(F)cc1)N/N=C/c1cccc2cccnc12`, the Potency was 3.55 µM (active). With `Clc1ccc(SCc2cc(N3CCOCC3)nc(-c3ccccn3)n2)cc1` the Potency was 5.01 µM (active). For `CCc1cc(-c2[nH]ncc2-c2ccc(OC)cc2)c(O)cc1O`, the Potency was 3.98 µM (active). With `O=C(CNS(=O)(=O)c1ccc([N+](=O)[O-])cc1)N/N=C/c1ccc(O)cc1O` the Potency was 3.16 µM (active). For `COc1cc(C=CC(=O)c2cc(OC)c(OC)c(OC)c2)cc(OC)c1OC`, the Potency was 8.91 µM (active).
